Legend:
Test in all cases: DAPPL (digital affinity profiling via proximity ligation, sequencing); 10 mM Tris-HCl pH 7.5, 50 mM NaCl, 1 mM DTT, 4% glycerol, room temperature, 30 min; GST-TFs on glutathione beads, 16-mer random dsDNA library, 0.1% formaldehyde crosslink after washing; high values mean tight binding
Settings in all cases: protein: recombinant; tags: N-terminal GST; dsDNA, one strand shown
ELK4 = molecular target: T1, ELK4 (Homo sapiens, UniProt P28324-2 1-405)
T1 sequence: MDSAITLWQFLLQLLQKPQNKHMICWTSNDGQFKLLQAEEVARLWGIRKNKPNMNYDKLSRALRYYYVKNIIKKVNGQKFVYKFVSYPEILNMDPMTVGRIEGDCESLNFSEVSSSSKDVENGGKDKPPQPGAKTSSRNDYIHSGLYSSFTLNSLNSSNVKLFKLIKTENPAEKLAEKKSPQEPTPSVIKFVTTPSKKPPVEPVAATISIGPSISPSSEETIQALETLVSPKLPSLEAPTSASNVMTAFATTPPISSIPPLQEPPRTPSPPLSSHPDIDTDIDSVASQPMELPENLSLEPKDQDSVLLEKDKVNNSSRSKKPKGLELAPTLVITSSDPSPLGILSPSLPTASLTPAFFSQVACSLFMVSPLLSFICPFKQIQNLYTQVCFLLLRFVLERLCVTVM
How it was run: (§1)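 A tag-only sample was pooled with DNA-barcoded human transcription factors that had been expressed in yeast as GST fusions and captured on glutathione beads. The pools were incubated for 30 min at room temperature with 200 nmole of a random double-stranded 16-mer DNA library in Tris/NaCl/DTT/glycerol buffer, then washed, crosslinked with 0.1% formaldehyde, proximity-ligated (BsaI/T4 ligase, 1 h, 37 °C), PCR-amplified and sequenced on an Illumina NextSeq500. Binding signal is each hexamer's read frequency for a factor divided by its frequency for the tag-only sample.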

ETV2 = molecular target: T2, ETV2 (Homo sapiens, UniProt O00321 1-342)
T2 sequence: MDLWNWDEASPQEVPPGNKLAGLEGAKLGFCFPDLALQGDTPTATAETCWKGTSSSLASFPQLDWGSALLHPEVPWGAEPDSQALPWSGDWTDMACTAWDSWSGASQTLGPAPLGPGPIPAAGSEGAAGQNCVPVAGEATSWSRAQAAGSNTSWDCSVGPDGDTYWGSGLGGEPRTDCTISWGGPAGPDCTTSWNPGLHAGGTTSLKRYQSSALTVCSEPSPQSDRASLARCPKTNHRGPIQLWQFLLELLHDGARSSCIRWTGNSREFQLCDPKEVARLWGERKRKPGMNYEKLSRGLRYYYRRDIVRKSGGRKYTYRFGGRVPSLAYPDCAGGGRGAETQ
How it was run: as §1

ELF3 = molecular target: T3, ELF3 (Homo sapiens, UniProt P78545 1-371)
T3 sequence: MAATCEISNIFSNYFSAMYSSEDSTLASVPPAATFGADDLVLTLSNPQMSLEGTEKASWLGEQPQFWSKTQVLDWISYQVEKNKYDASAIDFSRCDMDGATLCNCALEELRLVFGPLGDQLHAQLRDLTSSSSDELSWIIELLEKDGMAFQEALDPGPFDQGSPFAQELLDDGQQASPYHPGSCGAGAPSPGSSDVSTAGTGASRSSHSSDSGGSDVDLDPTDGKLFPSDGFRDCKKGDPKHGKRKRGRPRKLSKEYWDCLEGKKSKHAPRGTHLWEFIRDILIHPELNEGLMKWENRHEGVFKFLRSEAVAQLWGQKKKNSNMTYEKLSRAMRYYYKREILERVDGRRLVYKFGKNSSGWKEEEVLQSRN
How it was run: as §1

ETV1 = ETV1 (Homo sapiens, UniProt P50549 1-477)
ETV1, sequence (P50549 whole entry): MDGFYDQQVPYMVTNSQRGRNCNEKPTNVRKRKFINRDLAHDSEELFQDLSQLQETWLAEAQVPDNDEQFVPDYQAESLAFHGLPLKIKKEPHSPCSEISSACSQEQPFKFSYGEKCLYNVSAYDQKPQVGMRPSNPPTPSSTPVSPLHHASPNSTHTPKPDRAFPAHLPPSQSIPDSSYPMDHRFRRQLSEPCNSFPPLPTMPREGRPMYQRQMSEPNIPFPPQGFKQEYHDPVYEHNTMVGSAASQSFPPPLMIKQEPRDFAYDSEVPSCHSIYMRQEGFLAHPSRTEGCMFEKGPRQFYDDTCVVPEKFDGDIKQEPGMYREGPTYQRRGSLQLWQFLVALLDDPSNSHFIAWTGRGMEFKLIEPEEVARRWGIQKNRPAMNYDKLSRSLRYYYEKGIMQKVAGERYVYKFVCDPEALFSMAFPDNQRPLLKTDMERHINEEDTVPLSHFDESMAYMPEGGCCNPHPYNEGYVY
How it was run: as §1

ERF = molecular target: T4, ERF (Homo sapiens, UniProt P50548 1-548)
T4 sequence: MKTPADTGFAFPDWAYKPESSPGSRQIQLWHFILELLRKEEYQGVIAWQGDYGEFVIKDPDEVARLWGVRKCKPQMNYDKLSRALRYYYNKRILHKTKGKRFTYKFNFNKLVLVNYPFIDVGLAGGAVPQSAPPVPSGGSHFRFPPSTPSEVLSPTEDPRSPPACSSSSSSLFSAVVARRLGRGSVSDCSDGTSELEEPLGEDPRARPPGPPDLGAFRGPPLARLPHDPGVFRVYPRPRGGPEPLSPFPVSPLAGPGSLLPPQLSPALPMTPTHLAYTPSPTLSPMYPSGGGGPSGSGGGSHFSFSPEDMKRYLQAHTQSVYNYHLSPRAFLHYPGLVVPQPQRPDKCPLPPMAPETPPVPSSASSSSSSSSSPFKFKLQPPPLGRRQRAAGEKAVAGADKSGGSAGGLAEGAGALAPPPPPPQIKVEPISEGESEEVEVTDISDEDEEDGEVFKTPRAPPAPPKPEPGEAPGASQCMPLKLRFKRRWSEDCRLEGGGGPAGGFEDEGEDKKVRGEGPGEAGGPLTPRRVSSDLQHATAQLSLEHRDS
How it was run: as §1

ETV3L = molecular target: T5, ETV3L (Homo sapiens, UniProt Q6ZN32 1-361)
T5 sequence: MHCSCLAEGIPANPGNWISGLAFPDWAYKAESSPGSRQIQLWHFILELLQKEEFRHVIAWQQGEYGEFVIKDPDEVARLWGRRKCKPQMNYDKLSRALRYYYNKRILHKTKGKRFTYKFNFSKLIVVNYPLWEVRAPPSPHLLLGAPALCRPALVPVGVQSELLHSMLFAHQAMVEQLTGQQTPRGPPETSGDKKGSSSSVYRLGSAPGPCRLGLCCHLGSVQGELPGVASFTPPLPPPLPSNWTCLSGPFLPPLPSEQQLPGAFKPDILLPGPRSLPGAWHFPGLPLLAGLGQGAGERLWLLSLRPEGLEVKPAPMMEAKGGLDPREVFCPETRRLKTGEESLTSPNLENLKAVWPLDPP
How it was run: as §1

ETS2 = molecular target: T6, ETS2 (Homo sapiens, UniProt P15036 1-469)
T6 sequence: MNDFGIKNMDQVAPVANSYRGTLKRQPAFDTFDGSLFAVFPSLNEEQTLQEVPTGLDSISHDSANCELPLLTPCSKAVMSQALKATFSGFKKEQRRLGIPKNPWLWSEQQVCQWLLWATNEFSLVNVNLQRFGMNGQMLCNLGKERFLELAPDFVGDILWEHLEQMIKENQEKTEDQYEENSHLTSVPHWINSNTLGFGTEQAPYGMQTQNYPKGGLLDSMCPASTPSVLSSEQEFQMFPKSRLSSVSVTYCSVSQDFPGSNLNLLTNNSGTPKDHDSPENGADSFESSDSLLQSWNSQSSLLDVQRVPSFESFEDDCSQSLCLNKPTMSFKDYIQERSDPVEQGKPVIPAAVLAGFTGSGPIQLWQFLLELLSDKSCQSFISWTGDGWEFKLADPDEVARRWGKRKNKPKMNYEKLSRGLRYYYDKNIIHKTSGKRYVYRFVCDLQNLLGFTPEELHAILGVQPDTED
How it was run: as §1

SPDEF = molecular target: T7, SPDEF (Homo sapiens, UniProt O95238 1-335)
T7 sequence: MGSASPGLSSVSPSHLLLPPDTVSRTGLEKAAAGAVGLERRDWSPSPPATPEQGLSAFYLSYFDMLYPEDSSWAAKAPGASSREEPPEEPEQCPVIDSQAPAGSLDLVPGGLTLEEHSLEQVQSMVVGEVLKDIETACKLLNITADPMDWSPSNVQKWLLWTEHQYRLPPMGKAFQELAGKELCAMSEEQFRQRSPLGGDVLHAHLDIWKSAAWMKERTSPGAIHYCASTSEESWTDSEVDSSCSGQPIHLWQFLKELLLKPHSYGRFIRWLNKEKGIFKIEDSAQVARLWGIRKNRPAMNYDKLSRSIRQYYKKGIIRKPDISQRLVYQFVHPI
How it was run: as §1

ETV7 = molecular target: T8, ETV7 (Homo sapiens, UniProt Q9Y603 1-341)
T8 sequence: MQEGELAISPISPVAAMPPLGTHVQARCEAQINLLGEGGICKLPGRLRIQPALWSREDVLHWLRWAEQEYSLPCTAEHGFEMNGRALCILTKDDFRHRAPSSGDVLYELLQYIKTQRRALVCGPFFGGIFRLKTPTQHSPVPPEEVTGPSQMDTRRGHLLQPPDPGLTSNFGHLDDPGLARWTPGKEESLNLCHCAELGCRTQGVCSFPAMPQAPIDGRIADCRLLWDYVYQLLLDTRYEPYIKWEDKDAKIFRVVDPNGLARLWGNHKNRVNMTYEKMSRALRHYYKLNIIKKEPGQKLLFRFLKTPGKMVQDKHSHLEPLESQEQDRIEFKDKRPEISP
How it was run: as §1

ETV3 = molecular target: T9, ETV3 (Homo sapiens, UniProt P41162-2 1-143)
T9 sequence: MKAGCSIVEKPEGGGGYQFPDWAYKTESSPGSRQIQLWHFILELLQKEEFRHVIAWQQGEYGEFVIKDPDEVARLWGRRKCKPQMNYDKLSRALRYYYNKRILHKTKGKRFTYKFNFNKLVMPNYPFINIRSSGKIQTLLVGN
How it was run: as §1

Sequence: CGATGC
- binding signal (ELK4): 1.07 fold enrichment (6-mer frequency, TF over GST control)
- binding signal (ETV2): 1.15 fold enrichment (6-mer frequency, TF over GST control)
- binding signal (ELF3): 1.2 fold enrichment (6-mer frequency, TF over GST control)
- binding signal (ETV1): 1.03 fold enrichment (6-mer frequency, TF over GST control)
- binding signal (ERF): 1.07 fold enrichment (6-mer frequency, TF over GST control)
- binding signal (ETV3L): 1.18 fold enrichment (6-mer frequency, TF over GST control)
- binding signal (ETS2): 1.06 fold enrichment (6-mer frequency, TF over GST control)
- binding signal (SPDEF): 1.07 fold enrichment (6-mer frequency, TF over GST control)
- binding signal (ETV7): 1.04 fold enrichment (6-mer frequency, TF over GST control)
- binding signal (ETV3): 1.17 fold enrichment (6-mer frequency, TF over GST control)
